High-throughput results (PubChem)
GRK2 aptamer HTS – inhibitors of human GRK2 displacing RNA aptamer; inhibition of aptamer binding, % at 10 µM; actives 0.59% (n = 330,000); P25098; bead flow cytometry, FAM-aptamer displacement from GRK2;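 active = inhibition of aptamer binding above 40%, roughly 3 SD of noise, on plates passing a quality check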;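 note: median bead fluorescence of bound FAM aptamer so fluorescent compounds give negative values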
Target sequence (P25098 whole entry, looked up): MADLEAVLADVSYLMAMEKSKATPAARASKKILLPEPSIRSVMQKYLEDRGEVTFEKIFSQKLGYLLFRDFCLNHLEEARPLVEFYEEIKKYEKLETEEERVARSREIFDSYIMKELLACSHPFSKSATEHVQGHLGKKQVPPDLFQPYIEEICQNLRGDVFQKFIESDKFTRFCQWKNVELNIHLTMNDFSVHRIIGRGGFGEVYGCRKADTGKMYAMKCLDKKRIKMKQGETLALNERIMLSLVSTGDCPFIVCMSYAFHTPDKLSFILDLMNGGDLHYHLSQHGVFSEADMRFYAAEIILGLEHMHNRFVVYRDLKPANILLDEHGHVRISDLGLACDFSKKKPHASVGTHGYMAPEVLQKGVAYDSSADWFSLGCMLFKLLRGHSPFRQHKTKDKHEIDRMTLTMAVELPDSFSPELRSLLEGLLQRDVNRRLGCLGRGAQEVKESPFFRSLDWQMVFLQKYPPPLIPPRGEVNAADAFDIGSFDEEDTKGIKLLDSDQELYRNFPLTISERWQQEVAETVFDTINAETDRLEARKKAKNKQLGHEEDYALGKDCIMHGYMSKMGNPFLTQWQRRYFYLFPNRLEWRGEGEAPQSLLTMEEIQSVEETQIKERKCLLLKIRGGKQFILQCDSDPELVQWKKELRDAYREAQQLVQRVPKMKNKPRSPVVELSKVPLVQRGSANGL
eIF4H FP inh – inhibitors of RNA binding by human eIF4H; Q15056; eIF4H fluorescence polarization binding assay; inhibition, % at 35 µM; actives 0.94% (n = 290,000);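 note: calls also rest on retests at 20 µM and on dose response follow-up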
PABP1 MLLE inh – blocks PAM2 peptide binding to the PABP1 MLLE domain | GST-MLLE / FITC-PAM2 fluorescence polarization | inhibition, % at 20 µM | actives 0.36% (n = 360,000); in the data active = inhibition above about 35%, passing the limit was not always enough;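 note: plate controls were DMSO wells with GST-MLLE for no effect and wells lacking GST-MLLE protein for full effect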
PABP polyA inh – blocks human PABP binding to poly(A) RNA; P11940; fluorescence polarization; inhibition, % at 35 µM; actives 1% (n = 290,000); AID 2014;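 note: calls also rest on retests at 20 µM and on dose response follow-up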
PERK inhibitor – blocks human PERK kinase. AID 1416. inhibition, % at 5.6 µM. Q9NZJ5. actives 0.17% (n = 220,000). CHO PERK-DD fusion, SEAP luminescence translation reporter;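 active = inhibition above the mean inhibition of all tested compounds plus 3 SD, set separately per screening campaign, cut at about 2.9% in these data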;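 note: PERK kinase domain activated by AP20187 dimerizer at 100 nM; 0% = DMSO with dimerizer and 100% = rapamycin at 8.4 µM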
GRK2 inh confirm – human GRK2 inhibition confirmation, cherry pick 1. AID 504451. actives 4% (n = 2,000). bead-bound GRK2, FAM-aptamer displacement, flow cytometry. shares compounds with GRK2 aptamer HTS. aptamer displacement, % at 10 µM;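 active = aptamer displacement above 40%, near three times the noise of non-fluorescent compounds, on plates passing quality checks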;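 note: negative values mostly reflect intrinsic compound fluorescence rather than true enhancement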
Aptamer quench SP – counter-screen for GRK2 aptamer inhibitors: fluorescent aptamer quenchers; shares compounds with GRK2 aptamer HTS; Carboxyfluorescein RNA aptamer on beads, flow cytometry quenching; hits give low values; fluorescence response (% of DMSO), % at 10 µM; 2,000 tested, under 10 active; AID 504580;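 active = compounds that quench the bead-bound fluorescent RNA probe, cutting fluorescence to under half of the solvent control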;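 note: counterscreen run without GRK2 so only probe quenching by compound is measured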
GRK2 CP2 – human GRK2 inhibition confirmation, cherry pick 2. shares compounds with GRK2 aptamer HTS. bead-bound GRK2, FAM-aptamer displacement, flow cytometry. inhibition of aptamer binding, % at 10 µM. 360 tested, under 10 active. AID 504782;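 active = inhibition of aptamer binding above 40%, about triple the noise seen with nonglowing compounds, on plates passing quality control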;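 note: negative values mostly come from compounds that fluoresce themselves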
FAM quench CP2 – aptamer fluorescence quenching in GRK2 counter-screen. shares compounds with GRK2 aptamer HTS. carboxyfluorescein RNA aptamer beads, flow cytometry quenching; hits give low values. fluorescence response vs DMSO, % at 10 µM. 360 tested, under 10 active. AID 588494;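 active = response vs DMSO under 50%, meaning signal dropped by over half, treated as fluorescence quencher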;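 note: labelled aptamer on streptavidin beads without GRK2 as a quench counter-screen; 100% = bead fluorescence of DMSO wells and lower means quenching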
Numbers without * were called inactive; ? = inconclusive; / = no result given. In the library only some 1.9% were active in any assay of this set; here they are far more common. Unless noted, the rule behind the calls is not given here.

SMILES | GRK2 aptamer HTS | eIF4H FP inh | PABP1 MLLE inh | PABP polyA inh | PERK inhibitor | GRK2 inh confirm | Aptamer quench SP | others
COc1ccc(S(=O)(=O)N2CCCCC2)cc1NC(=O)c1ccc(N2CCCC2=O)cc1 | 79* | / | -12 | / | / | 1 | 101
COc1ccc(NC(=O)CN(C)C(=O)Cn2cnc3c2c(=O)n(C)c(=O)n3C)cc1 | 0 | / | -11 | / | / | / | /
O=C(Cc1cccs1)NCc1cccc(Br)c1 | 55* | -12 | 11 | -16 | / | 2 | 102
CSc1ccccc1C(=O)NCCCn1ccnc1 | 100* | -12 | 9 | -12 | / | 2 | 94
COC(=O)Cc1c(O)ccn(C2CC2)c1=O | 75* | -8 | -14 | -2 | 0 | -7 | 102
COC(=O)c1ccc(C(C(=O)NC2CCCCC2)N(C(=O)Cc2cccs2)C2CC2)cc1 (stereo not drawn) | 86* | -10 | -1 | 5 | 1 | 18 | 98
CC(=O)c1cccc(NC(=O)CSCc2ccccc2)c1 | 43* | 0 | 13 | 3 | 1 | -2 | 99
O=C(c1ccc(Cl)c(S(=O)(=O)N2CCOCC2)c1)N1CCc2ccccc2C1 | 0 | / | 8 | / | / | / | /
COc1cccc(/C=C2\SC(=O)N(CC(=O)NC3CCS(=O)(=O)C3)C2=O)c1 (stereo not drawn) | 1 | -7 | 17 | -10 | / | / | /
CCOC(=O)c1[nH]c(C)c(C(=O)N(C)C)c1C | 0 | -4 | 1 | -4 | 1 | / | /
COc1cc2ccccc2cc1C(=O)OCC(=O)N(CC(C)C)c1c(N)n(Cc2ccccc2)c(=O)[nH]c1=O | 2 | / | -1 | / | / | / | /
CCOC(=O)c1c(NC(=O)c2ccccc2Cl)sc2c1CCc1ccccc1-2 | 3 | 1 | 23 | -1 | -1 | / | /
O=C(CCCCCN1C(=O)[C@@H]2Cc3ccccc3CN2C1=O)Nc1ccccc1Cl | 2 | -6 | -9 | -5 | / | / | /
Cc1cc(C)nc(/N=C2\NC(=O)CC(C(=O)O)N2CCc2c[nH]c3ccccc23)n1 (stereo not drawn) | 60* | 0 | 0 | -1 | 1 | -1 | 102
COC(=O)/C=C1\N/C(=N/c2nc(C)c3cc(OC)ccc3n2)NC1=O | 55* | 15 | -23 | -37 | / | 12 | 97
c1ccc(OCc2nn3c(-c4ccncc4)nnc3s2)cc1 | 0 | -6 | -4 | 1 | 0 | / | /
O=C(c1cc(-c2ccco2)nc2ccccc12)N1CCN(c2ccc(F)cc2)CC1 | 0 | -9 | -5 | -10 | -1 | / | /
CC(C(=O)O)n1c2ccccc2c2cnn(C)c(=O)c21 (stereo not drawn) | 95* | 6 | 4 | 26 | / | 3 | 106
COc1ccc(CCNC(=O)CS(=O)(=O)Cc2nc(-c3ccccc3Cl)oc2C)cc1OC | 66* | -8 | -15 | -15 | / | 1 | 96 | GRK2 CP2=-21;FAM quench CP2=103
COc1ccccc1NC(=O)Cc1csc(NC(=S)Nc2ccccc2)n1 | 58* | -11 | 41* | -2 | 0 | 2 | 99
COCCN1C(=O)/C(=C/c2ccc(N3CCCC3)cc2)SC1=S | 57* | ? | -36 | -17 | 1 | -17 | 142
Cc1nnc(SCCCN2C(=O)c3ccccc3C2=O)o1 | 15 | 0 | 3 | -2 | 1 | -5 | 102
